Hits are enriched below; roughly 2.4% of the tested compounds scored in any of these assays.
GLP1R inv ag – acts as inverse agonist at human GLP-1 receptor. 410,000 compounds, 1.6% hits. Potency, µM (top dose mostly 38.3 µM), for the others: top-dose activity change, negative = inhibition, actives largely listed as inhibitors. AID 624417. P43220. HEK293 GLP-1R CRE-luciferase, luminescence, 24 h; GLP-1R form is constitutively active; further: potency means the concentration at half of the fitted maximal effect; on the % scale 0 is the no-effect control and ±100 the full control effect; nearly all actives have a fitted effect of over 55% in size
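Inverse agonism was detected as reduced cAMP-driven luciferase luminescence after 24 h compound treatment. The cells were HEK293 clones expressing constitutively active human GLP-1R with the reporter. Reporter-only and GPR119 cell lines served as counterscreen controls.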
TRHR ag – TRH receptor (human) agonism. AID 493084. 360,000 compounds, 0.18% hits. P34981. TRHR cells, calcium flux fluo-8, FDSS agonist mode. activation, % at 2 µM; in the data active means activation above about 30%; further: 0% is about no effect
Target sequence (P34981 whole entry, looked up): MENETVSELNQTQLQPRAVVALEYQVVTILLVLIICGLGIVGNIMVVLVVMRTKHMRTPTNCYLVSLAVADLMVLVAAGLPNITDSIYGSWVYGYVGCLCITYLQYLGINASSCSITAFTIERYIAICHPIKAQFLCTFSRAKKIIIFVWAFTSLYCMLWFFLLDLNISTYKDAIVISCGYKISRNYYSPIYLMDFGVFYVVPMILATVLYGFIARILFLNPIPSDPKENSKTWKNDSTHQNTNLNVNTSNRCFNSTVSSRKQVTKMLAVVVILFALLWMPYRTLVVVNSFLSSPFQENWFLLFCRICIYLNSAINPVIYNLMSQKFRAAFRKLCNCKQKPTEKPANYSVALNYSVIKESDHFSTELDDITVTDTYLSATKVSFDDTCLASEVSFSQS
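Steps: seed TRHR cells overnight; add fluo-8 no-wash Ca dye, RT 30 min–1.5 h; record 10 s baseline; pin-transfer compounds; monitor fluorescence 1 cycle/s for the agonist window. Calcium increases flag candidate agonists.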
GLP1R ag – GLP-1 receptor (human) agonism. Potency, µM (top dose mostly 45.6 µM), for inactives: at the top dose activation, actives largely listed as activators. P43220. 380,000 compounds, 0.007% hits. HEK293 GLP-1R CRE-luciferase, luminescence, 4-6 h; cells express a hypersensitive GLP-1R form; further: potency means the concentration at half of the fitted maximal effect; % of control where 0% means no effect
PTHR1 ag – PTHR1 (human) receptor agonism; Q03431; HEK293 GP2 PTHR1 cells, GloSensor cAMP luminescence, 1 h; Potency, µM (highest dose often 115 µM), for inactives: at the highest dose activation, hits mostly activators; 410,000 compounds, 0.075% hits; AID 743266; further: potency means the concentration at half of the fitted maximal effect; nearly all actives have a fitted effect of over 55% in size
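HEK-293-derived GP2 cells expressing PTHR1 and a GloSensor cAMP reporter, 3,000/well, plated overnight, given luciferin plus IBMX (each 0.5 mM as added) for 1 h at 37 °C, then compound for 1 h at 37 °C. Luminescence was read after 15 min at room temperature.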
TRHR enhancer – TRH receptor (human) allosteric enhancement; AID 493056; 360,000 compounds, 0.66% hits; enhancement, % at 2 µM; TRHR cells, fluo-8 calcium fluorescence, EC20 TRH enhancement; P34981; in the data active means enhancement above about 30%; further: 0% is about no effect
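TRHR-expressing cells loaded with fluo-8 calcium dye were read kinetically (ex 480/em 530) during compound addition, then stimulated with an EC20 of TRH (10 nM final). Enhancement of the Gq-mediated intracellular calcium response was scored.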
HEK293 tox – cytotoxicity in counter-screen for GLP-1R inverse agonists; Potency, µM (highest dose often 38.3 µM), without a hit: at the top dose activity change, negative = inhibition, most hits filed as inhibitors; 410,000 compounds, 0.13% hits; AID 624418; HEK293 cAMP-luciferase reporter cells, luminescence, 24 h;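 further: loss of luciferase light is scored as toxicity; potency means the concentration at half of the fitted maximal effect; on the % scale 0 is the no-effect control and ±100 the full control effect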
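To flag toxic compounds, the library was rerun on cells for 24 hr at 37 deg C and 5% CO2. Viability-linked luminescence was captured 12 min after adding luciferase detection reagent.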
Active calls of the source: *; i = inactive; ? = inconclusive; · = not tested or not shown; [ ] = dose if it differs, or a comment. Unless noted, the call rests on the fitted dose curve; in most records, active means well fitted curve in the direction sought with a large enough effect; inconclusive means small, poorly fitted or top-dose-only effect, or another doubt; inactive means no such curve, though single readings can be large; an effect the other way counts as inactive or inconclusive.

SMILES	GLP1R inv ag	TRHR ag	GLP1R ag	PTHR1 ag	TRHR enhancer	HEK293 tox
CN(CC(=O)Nc1cccc(F)c1)CC(=O)Nc1cccc(S(=O)(=O)N(C)c2ccccc2)c1	?	·	-7.7%	-24.6%	·	?
CCN(CC)c1ccc(/C=C/C(=O)C2C(=O)C=C(C)OC2=O)cc1 (stereo unspecified)	-21.4%	221.8*	5.1%	i	39.6*	458.5%
C[C@@H]1C[C@@H]([C@H](O)CC2CC(=O)NC(=O)C2)C(=O)[C@@H](C)C1	0.794µM*	-0.6	-19.0%	i	-1.6	-37.6%
CCOC(=O)[C@]12Cc3cc(OC)ccc3[C@H]1N(Cc1ccccc1)C(=O)c1ccccc12	?	·	-3.4%	-7.8%	·	-11.2%
Cc1[nH]nc2ccc(-c3cncc(OC[C@@H](N)Cc4c[nH]c5ccccc45)c3)cc12	?	·	-15.4%	-3.5%	·	?
O=C(NC(=O)c1c(F)cccc1F)Nc1ccc(Cl)c(Oc2ncc(C(F)(F)F)cc2Cl)c1	·	·	-3.9%	·	·	·
CCCCn1c(=N)n(CC(O)COc2ccccc2)c2ccccc21 (stereo unspecified)	8.91µM*	3.2	2.1%	-13.7%	1.6	?
COC(=O)C1=C(c2ccc(OC(F)(F)F)cc2)C[C@@H]2CC[C@H]1N2C(=O)NC1CCCCC1	12.6µM*	0.0	1.9%	i	-3.7	8.7%
C[C@@H]1CN([C@H](C)CO)C(=O)c2cc(NC(=O)Nc3ccc(C(F)(F)F)cc3)ccc2O[C@H]1CN(C)C(=O)Nc1ccc(F)cc1	?	·	0.6%	9.5%	·	?
NCCc1ccccc1	0.8%	·	5.8%	i	·	1.1%
NC(=Nc1ccccc1)Nc1ccccc1	?	95.6*	-2.2%	i	6.6	-4.9%
COc1ccc(-c2[nH]ncc2N=Nc2ccccc2)cc1	-10.7%	-0.2	8.3%	-1.6%	-8.5	?
CC(=O)OC1(C)CC(C)C(=O)C(C(O)CC2CC(=O)NC(=O)C2)C1 (stereo unspecified)	-77.4%	·	-5.1%	-59.7%	·	15.3%
CC(/C=C(\C)Nc1ccccc1)=Nc1ccccc1	5.6%	-0.2	9.2%	-8.7%	7.8	1.4%
COc1ccc(CS(=O)(=O)/C(Cl)=C(/Cl)C(=O)Nc2ccc(OC)nc2)cc1	?	0.6	-32.0%	-13.4%[57.5 µM]	-8.6	11.2µM*
COc1ccccc1OCCCn1cc(C=O)c2ccccc21	?	0.5	20.5%	-1.0%	-8.6	-0.2%
O=C(COc1ccccc1)N1CCN(CC2CC3C=CC2C3)CC1 (stereo unspecified)	-12.7%	0.2	2.2%	i	-1.4	-14.7%
O=c1[nH]c(=S)n(CCC2=CCCCC2)c(O)c1/C=N/Nc1ccccc1	4.47µM*	0.5	-3.2%	i	6.6	-23.4%
COc1cc(/C=C/[N+](=O)[O-])ccc1O	?	2.3	-5.8%	i	2.3	-30.9%
COc1ccccc1CNCC(O)Cn1c2ccccc2c2ccccc21 (stereo unspecified)	?	6.2	5.8%	-6.8%	12.8	?
CC(C)Cn1cnc2c(c(-c3ccccc3)c(-c3ccccc3)n2Cc2ccco2)c1=N	3.16µM*	1.0	-6.9%	i	-9.3	?
C=C(C(=O)c1ccccc1)C(C)CC(=O)c1ccccc1 (stereo unspecified)	8.91µM*	-0.6	-12.1%	-82.5%	-7.5	?
COC(=O)C1=C(c2ccc(OC(F)(F)F)cc2)C[C@@H]2CC[C@H]1N2C(=O)NC1Cc2ccccc2C1	7.1%	-0.1	0.0%	-12.5%	-6.3	-3.9%
CCCCCn1c(N)c(C(=O)NCCN2CCOCC2)c2nc3ccccc3nc21	?	0.9	-27.3%	3.9%	0.0	i
C[N+](C)(C)CCOC(=O)C(O)(c1ccccc1)c1ccccc1	·	·	0.5%	·	·	·
SMILES	GLP1R inv ag	TRHR ag	GLP1R ag	PTHR1 ag	TRHR enhancer	HEK293 tox
c1ccc2c[n+](CCCCCCCCCC[n+]3ccc4ccccc4c3)ccc2c1	·	·	·	-27.3%[57.5 µM]	·	·
Oc1c(Br)cc(Br)cc1CN1CCN(Cc2ccccc2)CC1	10µM*	0.6	19.5%	-50.3%	7.2	6.0%
Cc1nc2ccc(NC(=O)c3cccc(S(=O)(=O)N(C)c4ccccc4)c3)cc2s1	5.62µM*	0.5	-32.1%	-32.6%	3.9	?
Cn1ccnc1P(=S)(c1nccn1C)N1CCOCC1	6.9%	0.4	-7.2%	-17.3%[57.5 µM]	2.8	8.4%
Cc1cc(C)cc(NC(=O)CCCn2c3ccccc3c(=O)c3ccccc32)c1	3.55µM*	-0.7	·	i	6.5	74.6%
CCOC(=O)c1cc(C(O)(C(=O)OC)C(F)(F)F)c(/N=C/N(C)C)o1 (stereo unspecified)	21.5%	-0.1	0.1%	i	11.4	11.3%
CC1=C(N2CC2)C(=O)C(CO)=C(N2CC2)C1=O	?	·	-36.6%	i	·	0.794µM*
CC(Cc1cccs1)NCc1ccccc1 (stereo unspecified)	-13.4%	-0.4	-2.8%	i	-2.1	6.8%
CO[C@@H](COC(N)=O)C1=C(N2CC2)C(=O)C(C)=C(N2CC2)C1=O	·	·	-0.9%	·	·	·
CCOP(=O)(OCC)C(NC(=O)C(C)C)C(Cl)(Cl)Cl (stereo unspecified)	9.6%	-0.1	0.7%	-5.5%[57.5 µM]	-11.4	-2.5%
COc1ccc(CNS(=O)(=O)c2cc3c(cc2C)N(C)CCO3)cc1	7.94µM*	0.1	7.2%	i	-1.0	12.1%
CC(=O)OCC[N+](C)(C)C	32.4%	36.3*	12.2%	-2.1%	-4.5	2.5%
COCCNCCOc1ccc(C(C)(C)c2ccccc2)cc1	10µM*	1.8	9.0%	-4.5%	0.3	-4.7%
COc1ccccc1/C=C/C1(C(=O)NC2CCCC2)CC(=O)N1c1ccc(F)cc1 (stereo unspecified)	3.55µM*	0.2	-0.8%	-5.6%[57.5 µM]	4.3	?
COC(=O)c1cc(=O)n(-c2ccc(F)cc2)c(=Nc2ccc(F)cc2)s1	4.47µM*	-0.7	-5.7%	-55.0%	-4.3	?
CC1CCC(C(C)C)C(OCC(O)CN2CCCC(C)C2)C1 (stereo unspecified)	8.91µM*	-0.5	-2.5%	4.2%	-0.8	?
CCOC(=O)[C@]12Cc3cc(OC)ccc3[C@H]1N(Cc1ccccc1)C(=O)c1cc(F)c(F)cc12	?	·	7.5%	-23.1%	·	12.4%

Source: PubChem
